Measurements from the supplement of paper PMC10338343.
± gives the standard deviation.

What was measured:
[1] = test system: MILI (PIWIL2) piRISC loaded with piRNA #1 (26 nt); experiment: pre-steady-state target cleavage rate (min^-1); guide: piRNA #1 5'p-UGAGGUAGUAGGUUGUAUAGUAUCCA; higher = faster piRNA-guided slicing of the target; settings: auxiliary factor: 500 nM mouse GTSF1;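 further: 1 nM active piRISC with 0.1 nM target library at 33 °C single turnover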
Procedure, shortened: (§1)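 Active affinity-purified piRISC carrying one synthetic guide (1 nM) was mixed with a transcribed, DNA-blocked target RNA library […] in HEPES–potassium acetate buffer at 33 °C for 0–8 or 0–960 min, with or without 500 nM GTSF1 partner protein. Uncleaved targets were then sequenced and normalised to depth and to weakly complementary targets. Three trials were pooled, and k3 was capped at 0.0001 min^-1. A burst-and-steady-state fit was applied to obtain the pre-steady-state cleavage rate.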

[2] = test system: EfPiwi piRISC loaded with piRNA #1 (26 nt); experiment: pre-steady-state target cleavage rate (min^-1); auxiliary factor: 500 nM Ephydatia muelleri Gtsf1; guide: piRNA #1 5'p-UGAGGUAGUAGGUUGUAUAGUAUCCA; MIWI and MILI are mouse PIWI proteins and EfPiwi is from a freshwater sponge; tags in brackets are library labels; higher = faster piRNA-guided slicing of the target
Procedure, shortened: as §1

| Sequence | pre-steady-state target cleavage rate [1] | pre-steady-state target cleavage rate [2] |
| --- | --- | --- |
| GGAGACCAUACUAUACAACCUACUACGUGA | 0.115 ± 0.024 | 0.0051 ± 0.0028 |
| GGAGACCAUACAUACAACCUACUACCUCA | 0.119 ± 0.023 | 0.0126 ± 0.0066 |
| GGAGAGGUUACUAAACAACCUACUACCUCA | 0.142 ± 0.013 | 0.00353 ± 0.0034 |
| GGAGACGAUACUAUACAACCUAUACCUCA | 0.0145 ± 0.0044 | 0.00289 ± 0.0018 |
| GGAGAGGAUAUAUACAACCUACUACCUCA | 0.165 ± 0.014 | 0.00764 ± 0.0042 |
| GGAGACGAUACUAUACAACCUGACUACCUCA | 0.00401 ± 0.0024 | 0.00426 ± 0.0019 |
| GGAGAGCAUACUAUACAACCUUCUACCUCA | 0.0105 ± 0.0032 | 0.00445 ± 0.0027 |
| GGAGACGAUACUAUACAACCUAGUACCUCA | 0.0648 ± 0.014 | 0.00506 ± 0.0014 |
| GGAGACCUUACUAUACACCCUACUACCUCA | 0.058 ± 0.0099 | 0.00862 ± 0.0036 |
| GGAGUGGAUACUAUACAACCUACUAGCCUCA | 0.115 ± 0.019 | 0.00369 ± 0.0017 |
| GGAGACCUAACUAUGCAACCUACUACCUCA | 0.12 ± 0.013 | 0.00447 ± 0.0039 |
| GGAGAGGAUACUAUACUACGUACUACCUCA | 0.0192 ± 0.0028 | 0.00407 ± 0.0022 |
| GGAGACCUAACUAUACACCCUACUACCUCA | 0.0388 ± 0.013 | 0.00682 ± 0.0033 |
| GGAGACCAUAGUAUACAACCUACUACGUCA | 0.0462 ± 0.0097 | 0.00463 ± 0.0028 |
| GGAGACGUUACUAUACAUCCUACUACCUCA | 0.293 ± 0.018 | 0.00676 ± 0.003 |
| GGAGACCAUACUAUACACCCUACUACCUCA | 0.0841 ± 0.016 | 0.00656 ± 0.0021 |
| GGAGACGAUACUAUACUACCUACUUCCUCA | 0.101 ± 0.016 | 0.00224 ± 0.0016 |
| GGAGACCUAACCUAUACAACCUACUACCUCA | 0.107 ± 0.056 | 0.0868 ± 0.028 |
| GGAGACCAUACUAUACAACCUACUCCCUCA | 0.106 ± 0.017 | 0.00669 ± 0.0039 |
| GGAGAGGAUACUUUUCAACCUACUACCUCA | 0.145 ± 0.011 | 0.00409 ± 0.004 |
| GGAGAGGAUACUAAACAACCUUCUACCUCA | 0.0108 ± 0.0026 | 0.00394 ± 0.0023 |
| GGAGUGGAUACUAAACAACCUAGUACCUCA | 0.0567 ± 0.011 | 0.00256 ± 0.0016 |
| GGAGAGGAUACUAAACAACCUACUACCACA | 0.108 ± 0.011 | 0.00277 ± 0.002 |
| GGAGACGAUACUAUACAACCUAGUACCACA | 0.00571 ± 0.0053 | 0.00488 ± 0.0029 |
| GGAGACCAUACUAUACAACCUAACUACCUCA | 0.0248 ± 0.0049 | 0.00707 ± 0.0033 |
| GGAGAGGAAACUAUACAACGUACUACCUCA | 0.0138 ± 0.0051 | 0.00339 ± 0.0016 |
| GGAGACCUAAAUAUACAACCUACUACCUCA | 0.0318 ± 0.0077 | 0.0102 ± 0.0046 |
| GGAGACGAUACUAUACAACCUACAACCUCA | 0.142 ± 0.019 | 0.00407 ± 0.0013 |

| Sequence | pre-steady-state target cleavage rate [1] | pre-steady-state target cleavage rate [2] |
| --- | --- | --- |
| GGAGACCACUACUAUACAACCUACUACCUCA | 0.149 ± 0.016 | 0.0313 ± 0.014 |
| GGAGUGGAUACUAUAGAUCCUACUACCUCA | 0.251 ± 0.015 | 0.0045 ± 0.0029 |
| GGAGACCAUACUAUACAUCCUAGUACCUCA | 0.0776 ± 0.018 | 0.00345 ± 0.0019 |
| GGAGACCAUACUAUACAUCCUACUACGUCA | 0.158 ± 0.027 | 0.00585 ± 0.0034 |
| GGAGAGGAUACUAUACAACCUACAACCACA | 0.00451 ± 0.0037 | 0.00436 ± 0.0017 |
| GGAGUGGUUUCUAUACAACCUACUACCUCA | 0.148 ± 0.0079 | 0.00603 ± 0.0034 |
| GGAGUCGAUACAAUACAACCUACUACCUCA | 0.177 ± 0.012 | 0.00908 ± 0.0047 |
| GGAGACCAUACAAUACAACCUACUACCUGA | 0.12 ± 0.019 | 0.00286 ± 0.0028 |
| GGAGACGAAAGUAUACAACCUACUACCUCA | 0.108 ± 0.01 | 0.0104 ± 0.0056 |
| GGAGACCAUACUAUACAAGCUACUACCUGA | 0.157 ± 0.019 | 0.00543 ± 0.0026 |
| GGAGACCUUACUUUACAUCCUACUACCUCA | 0.26 ± 0.022 | 0.00417 ± 0.0035 |
| GGAGAGGAUACUAUCCAACCUACUACCUCA | 0.232 ± 0.015 | 0.00889 ± 0.004 |
| GGAGAGGAUACAUACAACCUACUACCUCA | 0.137 ± 0.016 | 0.0103 ± 0.005 |
| GGAGACCAUACUAUACAACUUACUACCUCA | 0.0165 ± 0.0023 | 0.00338 ± 0.0027 |
| GGAGUGGAUACUAUACAUCCUACUACCUCA | 0.267 ± 0.014 | 0.124 ± 0.044 |
| GGAGACCAUACUAUACAACCUACUACUCUCA | 0.331 ± 0.028 | 0.00773 ± 0.0036 |
| GGAGUCGAUACUAUACAACCUACUACGUCA | 0.0797 ± 0.0078 | 0.00643 ± 0.0028 |
| GGAGACGAUACUAAACAACCUAGUACCUCA | 0.049 ± 0.0087 | 0.00281 ± 0.0023 |
| GGAGACCUAUCUAUACAACCUACUACCUUA | 0.103 ± 0.015 | 0.0739 ± 0.027 |
| GGAGACCAUACUAUACAACCUACUACCUGA | 0.155 ± 0.023 | 0.00567 ± 0.0018 |
| GGAGACCAUACUAUACAACCUUCUACGUCA | 0.00397 ± 0.0034 | 0.00387 ± 0.0029 |
| GGAGUGGAUACUAUACAACCUACCACCUCA | 0.0748 ± 0.01 | 0.00271 ± 0.0014 |
| GGAGAGGAUACAAUACAACCUAGUACCUCA | 0.0411 ± 0.0087 | 0.00263 ± 0.0018 |
| GGAGACGAUAUAUACAACCUACUACCUCA | 0.154 ± 0.011 | 0.00621 ± 0.0041 |
| GGAGACCAUACUAUACUACCUACUACGUCA | 0.104 ± 0.017 | 0.0039 ± 0.0028 |
| GGAGACCAUACUAUACAACCUAGUUCCUCA | 0.0546 ± 0.018 | 0.00549 ± 0.0029 |
| GGAGACCUAUCUAUACAACCUACUACCGUCA | 0.141 ± 0.019 | 0.00478 ± 0.0036 |
